Source: PubChem
This is a sample that favours compounds with a hit; in the whole collection about 3.3% have one here.
SMARCA2 act: SMARCA2 (BRM) function activators, primary screen, cell-based, luminescence, high throughput | MG213 cells, MMTV-luciferase reporter, dexamethasone, overnight | activation, % at 9.1 µM | 1% of 370,000 active; in the data active means activation above about 7.8%
Jurkat NFkB inh: inhibitors of induced NF-kB luciferase reporter, primary screen, TCR NF-kB activation inhibitor project, cell-based, luminescence, uHTS; Jurkat, PMA/ionomycin-induced NF-kB luciferase reporter; inhibition, % at 4 µM; 0.53% of 330,000 active; AID 435003, 2010; in the data active means inhibition above about 50%
esBAF inh: Bmi1 luciferase reporter increase in mESCs, primary screen, esBAF inhibitor project, mouse ES cells, Bmi1 luciferase knock-in, single point; 24 h; 100% = twice the neutral-well signal; reporter increase, % at 12.5 µM; 2% of 350,000 active; in the data active means activation above about 40%; inconclusive means no clear call, values can overlap the other calls;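 further: a rise in the Bmi1 reporter signal indicates esBAF inhibition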
697 NFkB inh: inhibitors of PMA/ionomycin-induced NF-kB reporter, 697 cells, primary screen, B-cell NF-kB inhibitor project, cell-based, luminescence, uHTS; 697 B-cell NF-kB luciferase reporter, 16 h; inhibition, % at 4 µM; 0.33% of 330,000 active; in the data active means inhibition above about 35%
Gli-Sufu antag: Gli-Sufu pathway antagonists, primary screen, luciferase luminescence, Sufu-KO-LIGHT cells, uHTS; Sufu-KO-LIGHT fibroblasts, Gli luciferase reporter luminescence; inhibition, % at 5 µM; 0.74% of 340,000 active;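 active means inhibition above about 55%, limit read from the data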
SMARCA2 act conf: SMARCA2 (BRM) function activators, confirmation, cell-based, luminescence, triplicate | shares compounds with SMARCA2 act | MG213 cells, MMTV-luciferase with dexamethasone, overnight; MG213 cells expressing E1A, Rb sequestered; DMSO wells 0%, reference activator 100% | activation, % at 9.1 µM | 30% of 3,500 active | AID 652260, 2013;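 active means activation above its plate's cutoff, the mean activation of tested wells plus 3 SD, cut at about 7.9% in these data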
GAL4-VP16 Luc: GAL4-VP16 luciferase reporter activation, counter-screen for SMARCA2 (BRM) activator project, cell-based, pG5luc, luminescence, high throughput; 41% of 3,500 active; shares compounds with SMARCA2 act; AID 686939, 2013; HEK293 GAL4-VP16 pG5luc reporter; scaled: DMSO wells 0%, SAHA wells 100%; activation, % at 9.1 µM;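 active means activation above the solvent-only control well mean plus 3 SD, averaged across control plates, cut at about 5.2% in these data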
Large screens that a line does not name were inactive (follow-up assays come after a bar, where shown).

O=C(CS(=O)c1ccc(C(F)(F)F)cc1[N+](=O)[O-])Oc1ccc(Cl)cc1 (configuration not stated)	SMARCA2 act 11 | SMARCA2 act conf 14 | GAL4-VP16 Luc inactive
O=C(O)c1nn(CCOc2cccc(Cl)c2)c(=O)c2ccccc12	none (no result: esBAF inh)
O=[N+]([O-])c1cc(O)c2ncccc2c1	SMARCA2 act 21.3, Gli-Sufu antag 67.2 (no result: esBAF inh) | SMARCA2 act conf inactive | GAL4-VP16 Luc inactive
CC(=O)Nc1ccc(-c2ccc3nnc(C)n3n2)cc1	none
O=C1ON(Cc2ccccc2)C(c2ccccc2)N1c1ccccc1 (configuration not stated)	SMARCA2 act 11.4 (no result: Jurkat NFkB inh, esBAF inh, 697 NFkB inh) | SMARCA2 act conf inactive | GAL4-VP16 Luc inactive
CC(C)NC(=O)N1[C@H](CO)[C@@H](c2ccccc2)[C@@H]1CNC(=O)CN(C)C	none (no result: SMARCA2 act, Jurkat NFkB inh, 697 NFkB inh, Gli-Sufu antag)
COc1ccc(-c2ccc3c(c2)[C@H]2[C@H](CCN2C(=O)CN2CCOCC2)[C@@H](CO)N3)cc1	none (no result: SMARCA2 act, Jurkat NFkB inh, 697 NFkB inh, Gli-Sufu antag)
C[C@H](CO)N1C[C@H](C)[C@@H](CN(C)S(C)(=O)=O)Oc2ccc(NS(=O)(=O)c3cn(C)cn3)cc2CC1=O	none (no result: SMARCA2 act, Jurkat NFkB inh, 697 NFkB inh, Gli-Sufu antag)
CCCCNC(=O)C1CCN(Cc2ccc(OCc3ccccc3)c(OC)c2)CC1	SMARCA2 act 9.4 | SMARCA2 act conf inactive | GAL4-VP16 Luc 6.2
CSc1ccccc1OCc1cc(C(=O)N(Cc2nccn2C)C(C)C)no1	none
CC(=O)Nc1c(C(=O)Nc2ccc3c(c2)OCO3)oc2ccccc12	esBAF inh inconclusive
Cc1cc(C)cc(OC(=O)CS(=O)c2ccc(C(F)(F)F)cc2[N+](=O)[O-])c1 (configuration not stated)	SMARCA2 act 14 | SMARCA2 act conf 13 | GAL4-VP16 Luc inactive
CC1(C)CC(=O)C(N=Nc2ccc(Br)cc2)=C(O)C1	SMARCA2 act 8.3 (no result: esBAF inh) | SMARCA2 act conf 10.6 | GAL4-VP16 Luc inactive
Cc1cccc(-c2nsc(SCC(=O)Nc3ccc4c(c3)OCO4)n2)c1	SMARCA2 act 9.7 (no result: esBAF inh) | SMARCA2 act conf inactive | GAL4-VP16 Luc inactive
Cn1cnc([N+](=O)[O-])c1S(=O)(=O)Oc1ccccc1	SMARCA2 act 20.3 (no result: Jurkat NFkB inh, 697 NFkB inh) | SMARCA2 act conf inactive | GAL4-VP16 Luc 6.3
NC1=NC(=O)/C(=C/C=C/c2cccs2)S1	SMARCA2 act 16.4 (no result: esBAF inh) | SMARCA2 act conf 8.6 | GAL4-VP16 Luc 5.8
CCCOC(=O)CC1C(=O)NCCN1Cc1ccccc1C (configuration not stated)	SMARCA2 act 9.5 | SMARCA2 act conf inactive | GAL4-VP16 Luc inactive
O=C(Oc1c(CN2CCOCC2)cc(Cl)c2cccnc12)c1cccs1	SMARCA2 act 33.4 | SMARCA2 act conf 15.7 | GAL4-VP16 Luc inactive
C[C@@H]1CN([C@@H](C)CO)S(=O)(=O)c2ccc(-c3ccncc3)cc2O[C@H]1CN(C)Cc1ccc(Oc2ccccc2)cc1	none (no result: SMARCA2 act, Jurkat NFkB inh, 697 NFkB inh, Gli-Sufu antag)
CCOc1ccc(C2C3=C(Nc4nc(N)[nH]c(=O)c42)c2ccccc2C3=O)cc1 (configuration not stated)	SMARCA2 act 13.7 (no result: esBAF inh) | SMARCA2 act conf inactive | GAL4-VP16 Luc inactive
COc1ccc(CCNC(=O)c2cc3c(=O)n4ccccc4nc3n(C3CCCCC3)c2=N)cc1OC	SMARCA2 act 11.8 | SMARCA2 act conf inactive | GAL4-VP16 Luc inactive
Cc1noc(C)c1NC(=O)N(C)C[C@@H]1Oc2ccc(NC(=O)Nc3cccc4ccccc34)cc2C(=O)N([C@H](C)CO)C[C@@H]1C	none (no result: SMARCA2 act, Jurkat NFkB inh, 697 NFkB inh, Gli-Sufu antag)
O=C(Nc1nnc(SCC(=O)N2CCCc3ccccc32)s1)c1ccccc1	SMARCA2 act 10.1 (no result: esBAF inh) | SMARCA2 act conf inactive | GAL4-VP16 Luc 8.0
Cc1cccc(S(=O)(=O)N2C[C@H]3[C@@H](c4ccccc42)[C@@H](CO)N3CC2CCOCC2)c1	none (no result: SMARCA2 act, Jurkat NFkB inh, 697 NFkB inh, Gli-Sufu antag)
Cn1ccc(NC(=O)c2ccc(Cl)cc2Cl)n1	SMARCA2 act 8.6 | SMARCA2 act conf inactive | GAL4-VP16 Luc 10
O=C(NCCc1ccc(F)cc1)c1cc2ccccn2n1	SMARCA2 act 16.5 (no result: Jurkat NFkB inh, esBAF inh, 697 NFkB inh, Gli-Sufu antag) | SMARCA2 act conf inactive | GAL4-VP16 Luc 7.3
CO[C@H]1CN(C)C(=O)c2ccc(NC(=O)c3cc(C)on3)cc2OC[C@@H](C)N(CC2CC2)C[C@@H]1C	none (no result: SMARCA2 act, Jurkat NFkB inh, 697 NFkB inh, Gli-Sufu antag)
O=C1Nc2ccccc2N(C(=O)c2c(F)cccc2F)C1c1nc2ccccc2[nH]1 (configuration not stated)	SMARCA2 act 10.4 (no result: Jurkat NFkB inh, esBAF inh, 697 NFkB inh, Gli-Sufu antag) | SMARCA2 act conf inactive | GAL4-VP16 Luc 10.1
Cc1ccc(/C=N/NC(=O)Nc2ccccc2)o1	SMARCA2 act 8.2 (no result: esBAF inh) | SMARCA2 act conf 12 | GAL4-VP16 Luc 10
O=C(NCCN1CCCC1)c1ccc2c(=O)n(CCc3ccccc3)c(=O)[nH]c2c1	SMARCA2 act 8.2 | SMARCA2 act conf 10.5 | GAL4-VP16 Luc inactive
CCCn1c(C)cc(C(=O)CN2C(=O)c3ccccc3S2(=O)=O)c1C	none (no result: Jurkat NFkB inh, 697 NFkB inh, Gli-Sufu antag)
C/C(CC(=O)Nc1cc(C)cc(C)c1)=N\NC(=O)c1ccccn1	SMARCA2 act 9.8 (no result: esBAF inh) | SMARCA2 act conf inactive | GAL4-VP16 Luc inactive
CCOc1ccc(NC(=S)NC(=O)c2ccco2)cc1	SMARCA2 act 10.0, esBAF inh inconclusive | SMARCA2 act conf inactive | GAL4-VP16 Luc 11.0
CCC(C)(C)C1CCC(=NNC(=S)Nc2ccccc2)CC1 (configuration not stated)	SMARCA2 act 8.9 | SMARCA2 act conf inactive | GAL4-VP16 Luc inactive
C[C@@H]1CN([C@@H](C)CO)C(=O)c2cc(NS(C)(=O)=O)ccc2O[C@@H](C)CCCCO[C@H]1CN(C)C	none (no result: SMARCA2 act, Jurkat NFkB inh, 697 NFkB inh, Gli-Sufu antag)
O=C(CCN1C(=O)/C(=C\c2ccccc2)SC1=S)Nc1ccc(C(=O)O)cc1	none
O=c1c(C=NCc2cccnc2)c(C(F)(F)F)[nH]n1-c1nc2ccccc2s1	SMARCA2 act 11.6 (no result: esBAF inh) | SMARCA2 act conf 11.0 | GAL4-VP16 Luc 7.5
CC1CCCC(C)N1CCCNC(=O)c1ccc2nc(N3CCCCC3)sc2c1 (configuration not stated)	SMARCA2 act 17.6, esBAF inh 72.1 | SMARCA2 act conf 9.8 | GAL4-VP16 Luc 17.4
COCC1CCN(Cc2nc(-c3cccs3)no2)C1 (configuration not stated)	SMARCA2 act 13.4 (no result: esBAF inh) | SMARCA2 act conf inactive | GAL4-VP16 Luc 6.0
CCc1nnc(NC(=O)C2CCCN2C(=O)Nc2ccccc2OC)s1 (configuration not stated)	SMARCA2 act 8.8 | SMARCA2 act conf inactive | GAL4-VP16 Luc inactive
Clc1ccc(-c2nnc(-c3ccco3)o2)cc1	SMARCA2 act 13, esBAF inh 60 | SMARCA2 act conf 8.0 | GAL4-VP16 Luc 8.3
COCC(=O)Nc1ccc2c(c1)C(=O)N(C)C[C@@H](OC)[C@@H](C)CN(C(=O)c1cnccn1)[C@H](C)CO2	none (no result: SMARCA2 act, Jurkat NFkB inh, 697 NFkB inh, Gli-Sufu antag)
